This passage reports z-score results from PubChem BioAssay AID1508600 (Functional Genomics Laboratory (NCATS/FGL), 2020).

The whole screen tested about 53,000 sequences, of which about 3,700 (7%) were called active.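 The calls were made as follows: active = gene knockdowns whose robust z-score for IL-1 alpha signal is at least 2 or at most -2, so actives lie on both sides; inactive = the rest.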 This excerpt belongs to a sample that is enriched for actives.

This test can be described thus: Components of the Cytosolic LPS Sensing Pathway: Gene Identification via Genome-wide siRNA Screen.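 Also: robust z of the log signal after scaling to non-targeting control siRNA wells of the plate.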 To be noted: RAW264.7 macrophages, IL-1a HTRF, actives lie on both sides, screened at 100 nM (by protocol), cells primed 5 h with Pam3CSK4 first. Put shortly: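 Knockdown: 100 nM siRNA, 48h, RAW264.7. Stimulation: Pam3CSK4 5 h, then LipidA via TransIT-TKO 24 h. Output: supernatant IL-1a HTRF, negative-control-normalized, log robust z-score; viability by CellTiter-Glo.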
For orientation: Time-resolved FRET reads energy transfer from a long-lived donor to a nearby acceptor.
As to GCAAUGAACUAUGAAGGCATT against Npm1, the z-score is -0.32 (inactive).
The same measure for GGUUCUAUGUUGACAAUCATT against Osgin2: 0.621 (inactive); for GCCCAUUGUAAUAAAAGCCTT against Dnali1: -0.582 (inactive); for GGGAGCAACUGUGUCAAAUTT against Tspan10: 1.06 (inactive).
The same measure for GCUCGAGGACUAUAUGAAUTT against Xrcc1: 2.03 (active); for GGUUCUAGGCAGUUUGAUATT against Tlnrd1: 1.64 (inactive).
For the sequence GGAAAAUGUAAACAAGUACTT against Xpo5, the z-score was -0.595 (inactive).
As for GGUCAUGAAAAUUAAAGCATT against 1110059G10Rik, the z-score was -2.31 (active).
Regarding GAUUUUCUUUGUUCAUCUCTT against Olfr727, the z-score was -0.535 (inactive).
Then GGCAGUCAACAAAGAAGACTT against Metap1d, with -0.711 (inactive).
Then GGUCAUGCAGGUUUUGAAUTT against Snd1, with 1.9 (inactive).
Then GGUUUAGGUUUCAUAAUCCTT against Ostc, with -0.338 (inactive); and CGAAACACUCAAGGUUGUATT against Creb3l2, with -0.314 (inactive); and CGAGGAGUGGUAUUUUUACTT against Slc34a1, with 0.0248 (inactive).
For CCAUACAUCCGAGAGUUUGTT against Snrnp70, the z-score is 2.37 (active).
Take GGAUCCUAAAACUGAGGAATT against Crtc2: the z-score was 0.22 (inactive).
Consider GCCUUAGGUUGAUAGGAGGTT against Tas2r110, for which the z-score is -0.191 (inactive).
For the sequence GCCCUUAUUAAACCAUUUGTT against Usp9x, the z-score is -0.641 (inactive).
The same measure for GAGCCACUUUCUCAAGUGUTT against Pou3f1: 3.02 (active).
Consider CCCACAAAUUAAAGUCCGCTT against Cldn16, for which the z-score is 0.926 (inactive).
Then GGGCAAUCUGAGCAAUUGUTT against Wnt7b, with -0.213 (inactive).
Regarding GGUGAAAUGGAUCGUCCUCTT against Nme8, the z-score is -0.926 (inactive).
Then GGAGCCAUGCUAAGAGCAUTT against Dbil5, with 0.494 (inactive).
For the sequence GGUUUUCAAAUGUCUAUCATT against Pithd1, the z-score was 2.37 (active).
Then GGUAUAAUUGGAAUUGUGATT against Morc1, with -0.658 (inactive).
The same measure for GGAUAAAGUCACCUUCAUCTT against Itgam: 1.86 (inactive); for CCUUGUUGUGACAAGCUUUTT against Rchy1: -0.362 (inactive); for GGCUCACAUUGUAACUUAGTT against Krtap5-2: 1.41 (inactive).
Consider GGAAUUUGAAACUUACGGCTT against Oc90, for which the z-score was 0.379 (inactive).
Regarding UGGUACCACCAUUUUUACCTT against Olfr452, the z-score was -1.2 (inactive).
Then GGAGAAGAAGUGCUUCCCUTT against Gls2, with -2.81 (active).
Then GCAGACAACUAGACAUACATT against Selenok, with -0.42 (inactive).
Then GGACACAACUCAUUUUCAGTT against Prg3, with -1.61 (inactive).
For CCAAACAACCAGCUAAUAUTT against Mia3, the z-score was -0.375 (inactive).
Then GGCACCUUUCAACGUAACCTT against Ntn3, with 1.32 (inactive).
Regarding GCUUGCUAGAUUGGUGUUGTT against Arhgap17, the z-score is 3.32 (active).
Then CCUCGAAACUCAUUUCCAGTT against Prkch, with -0.603 (inactive); and GGACUUCUUGGACCUACUUTT against F5, with -1.55 (inactive); and GGUGUAUCGGAACAGUGAGTT against Det1, with -2.8 (active).
With CGACCAGAUGAACUGGUGUTT against Smg9, the z-score is 0.929 (inactive).
Then GGAAAUGUUGAAUCUUGCUTT against Mfsd4a, with 0.0725 (inactive).
GGAAGAUCUCUUGUCUGCUTT against Mtcp1: the z-score was -0.269 (inactive).
For GGCAACAAUAGUUCAGAAGTT against Rps6ka5, the z-score was 1.5 (inactive).
For GGCAUUUUCGUAUAGUUACTT against B3gnt9, the z-score is 0.81 (inactive).
Then GCACGACACUCUGUGCAUCTT against Kyat3, with 0.6 (inactive); and GCGGAGAGAUCAAAGCGAUTT against Iltifb, with -2.05 (active); and CGUGGUGCAGAAUUUUUAUTT against Cldn14, with 1.13 (inactive).
The same measure for GGAUCUUAUUAUUUGAUCCTT against Mettl15: -0.671 (inactive); for “GGUGGUGAACUGUUUGACCTT against Pnck”: -1.58 (inactive); for GCAACUGAAUUCCAGUUUUTT against Ugt1a2: -0.0905 (inactive).
The same measure for GACUUACUUGCAUCACUGATT against Vmn1r4: -0.732 (inactive); for “GGUCACAAAGAAGAAUCACTT against Heg1”: -2.31 (active).
Turning to GCUUUCUUUUGCACUUGAATT against Ctc1, the z-score is -1.1 (inactive).
Turning to GGUCCUACUUGUUCAUUGATT against Il1rl1, the z-score is -0.802 (inactive).
For GGUAAAAAGGGUGUGUACUTT against Pdzk1, the z-score is 0.00178 (inactive).
In the case of GCUUCUGAUAGAUCAUAAGTT against Aoc3, the z-score is -0.276 (inactive).
GCCACUACCGAUUUUCCCUTT against Lctl: the z-score was -2.29 (active).
In the case of GGAAUGUCAAUCUUGAGAGTT against Asprv1, the z-score is -0.812 (inactive).
On to GGAGAUGGUUAUGUGGGAUTT against Tgoln2, for which the z-score is 0.879 (inactive).
CCAAAGCCUGAAAUGGUGGTT against Cxcr4: the z-score is -2.36 (active).
As to GGAUCUGGACUUAAUGCUCTT against Tfeb, the z-score was -0.383 (inactive).
The same measure for GGAGAAAGAGAUUCCUAUUTT against Triap1: -0.818 (inactive); for CCUUUUGAUGCAUCCCGUCTT against Bpifb3: 0.709 (inactive); for GCACUAAUACUAACCAUGGTT against Rhox12: 0.788 (inactive).
For CGGGAAUCCUAUCUAUCAATT against Smox, the z-score is 0.762 (inactive).
Then CGCCAAAAGUUCUUGCCAUTT against Olfr618, with -2.02 (active); and GGAUGAUUGCUGACGUGGATT against Bax, with 0.299 (inactive).
Turning to GUUCCUCAGUAUGUUGCCATT against Olfr126, the z-score is -2.85 (active).
The same measure for GGAAGACUUUGAAUACCACTT against Slc4a2: 0.457 (inactive); for GGAUAUGCUGUGAAGUAUUTT against Plekhf2: 1.68 (inactive).
Then GGGAUAAUGCAUGUGAAAATT against Pdk3, with -0.292 (inactive); and CCUUGGCCAAUCUCCACAATT against Ptpmt1, with -0.485 (inactive); and CCAAGCGAAAUCGAGGUGUTT against Omt2b, with 0.931 (inactive).
In the case of GGUAUUCUAUAAGCUCCUUTT against Dennd1a, the z-score was -2.07 (active).
CCUGAUCCCAUGUAAAACATT against Sspn: the z-score was -0.35 (inactive).
Then GGACUUGGGUUUCAAUUCCTT against Ddx27, with -0.876 (inactive); and CCUGAGUCAGAUUCAUUUATT against Pten, with 0.292 (inactive); and GGAGAUUGGGAUCAAUUAGTT against Sall3, with 0.576 (inactive).
Then CGCAAGGACCGAUCUGAUGTT against Rnps1, with -2.41 (active).
The same measure for CGUUCAUGUUGUAAGUAUCTT against Olfr1196: 0.461 (inactive); for GCUACCUGCGACAAGAAAUTT against Defb23: -0.79 (inactive); for GGCUAUCUACAAAAUGGUGTT against Vsnl1: -1.31 (inactive).
On to GGUCUGAGCCUUGUCUUUATT against Pdx1, for which the z-score was 2.92 (active).
For GGUUGAUUCCAACGACAUCTT against Tinagl1, the z-score was -0.173 (inactive).
Regarding GGCCUUAUCGGCAGAUAUUTT against Tmem44, the z-score was -1.24 (inactive).
The same measure for GGUAUCAAGGCUCUGGUGUTT against Ifnlr1: -0.602 (inactive); for CCAGUCCUUGAAAAGAGCUTT against Olfr128: -2.35 (active); for GCCGACAACACAAAAUUAUTT against Vps26b: 0.4 (inactive).
For the sequence GGCUCAGGACUUUGUCUACTT against Lhx4, the z-score is -1.19 (inactive).
On to GCAGGAUCCUGAAACCAUGTT against Lrrc14, for which the z-score is -2.09 (active).
Then GCUGUGUUAGGAUUGUCCATT against Olfr553, with 0.252 (inactive).
For GGAGAUCUAUUGGAUCCAUTT against Trim12a, the z-score is 0.337 (inactive).
On to GUGGGAAAUCAGUAUUUCCTT against AI467606, for which the z-score is 1.23 (inactive).
The same measure for GGAAGAACUAGAGUCAUAUTT against Eps8l1: -0.0721 (inactive); for GGGUGAUGAUCUUCAGCAATT against Txnrd3: -0.616 (inactive).
Then GCACUCUCUACUCUAUUAATT against Ackr2, with 2.68 (active); and GGCACUGGGCAAACAUUAATT against Ptprcap, with 1.09 (inactive).
Then CCUCCACUUCGUGAGCGAATT against Xxylt1, with -1.25 (inactive); and GGAUAUUGCCAGUAAUUAATT against Kif21a, with 0.212 (inactive); and GGUUCAUUGUGUCUCUGGCTT against Grk1, with -0.378 (inactive).
As for GCCAUUCAAAAAUCAGCCGTT against Ddi2, the z-score was -2.02 (active).
As for GGUAAAGCCUUUCAGGAAGTT against Tmem80, the z-score was -0.946 (inactive).
As for GGCUGAGCUGAUCUUCUUATT against Wnt8a, the z-score is -0.037 (inactive).
The same measure for GGUGGAUAUUCCAUCUAUUTT against Snx14: 2.76 (active); for CCUGGAUCAGCAAUCCACATT against Lpxn: -0.503 (inactive); for GGUAGCUGAAGAAGACUUCTT against Reg2: -0.591 (inactive).
The same measure for GGCAUUUCUUUCACUAGCUTT against Olfr618: 0.833 (inactive).
On to GCACAGAGGAUGUACGUUATT against Cstad, for which the z-score is -0.665 (inactive).
